Assay outcomes from PubChem.
Compounds with a hit are over-represented: about 11% of the library has one in this group of screens.
VDR inh – inhibitors of human vitamin D receptor; P11473; VDR-SRC2-3 peptide fluorescence polarization, 2 h; Potency, µM, inactives show max response, negative = inhibition, most hits filed as inhibitors; 0.93% of 400,000 active; AID 504847; further: on the % scale 0 is the no-effect control and ±100 the full control effect
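Fluorescence polarization assay measuring small-molecule disruption of VDR binding to the coregulator peptide SRC2-3. Compounds were pin-transferred (23 nl) into the reagent mix and incubated 2 h at room temperature before reading.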
PLK1 PBD block – inhibitors of human PLK1 polo-box domain binding. Plk1 PBD binding of FITC phosphopeptide, fluorescence polarization. 2.8% of 360,000 active. P53350. AID 720504. Potency, µM, without a hit: max response, negative = inhibition, actives largely listed as inhibitors; further: series mostly up to about 57 µM; on the % scale 0 is the no-effect control and ±100 the full control effect; nearly all actives have a fitted effect of over 65% in size
Target sequence (P53350 whole entry, looked up, the tested form may be a part): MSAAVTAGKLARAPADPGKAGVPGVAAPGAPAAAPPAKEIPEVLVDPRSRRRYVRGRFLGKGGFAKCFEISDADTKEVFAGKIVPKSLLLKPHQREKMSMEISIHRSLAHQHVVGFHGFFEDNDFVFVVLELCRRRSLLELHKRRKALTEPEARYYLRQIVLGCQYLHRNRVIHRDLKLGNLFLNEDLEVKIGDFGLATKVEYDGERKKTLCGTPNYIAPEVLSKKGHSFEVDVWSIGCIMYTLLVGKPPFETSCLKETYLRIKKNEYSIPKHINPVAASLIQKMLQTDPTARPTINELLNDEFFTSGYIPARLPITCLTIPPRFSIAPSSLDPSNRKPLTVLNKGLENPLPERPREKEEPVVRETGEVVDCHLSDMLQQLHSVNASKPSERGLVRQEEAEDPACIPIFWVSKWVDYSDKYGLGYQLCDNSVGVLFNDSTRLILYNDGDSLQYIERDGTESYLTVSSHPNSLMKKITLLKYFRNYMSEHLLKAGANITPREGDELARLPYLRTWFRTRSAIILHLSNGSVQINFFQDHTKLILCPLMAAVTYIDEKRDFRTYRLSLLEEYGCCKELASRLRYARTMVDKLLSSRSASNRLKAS
HP1b binding inh – inhibitors of HP1-beta chromodomain binding to methylated histone tails | AlphaScreen HP1-beta / biotin-H3K9me3 peptide binding | P83916 | AID 540317 | 0.56% of 390,000 active | Potency, µM (highest dose often 114 µM), inactives show at the top dose activity change, negative = inhibition, most hits filed as inhibitors; further: nearly all actives have a fitted effect of over 70% in size
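Compound inhibition of the preformed complex between 50 nM HP1-beta and 50 nM biotinylated H3K9me3 peptide was read by AlphaScreen. Buffer was PBS pH 7.4 with 0.01% Tween-20. Incubations ran 30 min at room temperature, with 10 ug/mL donor/acceptor beads.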
G9a block – inhibitors of human histone lysine methyltransferase G9a; Potency, µM (series often up to 102 µM), without a hit: at the top dose activity, negative = inhibition, most hits filed as inhibitors; AID 504332; G9a H3K9 monomethylation, AlphaScreen, 2 h; 8.8% of 350,000 active; Q96KQ7; further: on the % scale 0 is the no-effect control and ±100 the full control effect; nearly all actives have a fitted effect of over 75% in size
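Quantitative HTS format: methyltransferase activity on a biotin-tagged H3K9 peptide is measured by AlphaScreen, using a rabbit anti-monomethyl-H3K9 antibody with streptavidin donor and anti-IgG acceptor beads. Final levels are 20 nM enzyme, 500 nM peptide, 20 uM SAM; 2 h RT.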
JMJD2A Tudor – inhibitors of human JMJD2A Tudor domain; O75164; AlphaScreen JMJD2A-Tudor / H3K4me3 peptide binding; Potency, µM (top dose mostly 114 µM), for inactives: at the highest dose activity change, negative = inhibition, actives largely listed as inhibitors; 4.4% of 390,000 active; AID 504339; further: on the % scale 0 is the no-effect control and ±100 the full control effect; nearly all actives have a fitted effect of over 50% in size
BAZ2B inh – blocks human BAZ2B | Q9UIF8 | AlphaScreen BAZ2B-H3K14Ac peptide displacement | Potency, µM (top dose mostly 114 µM), for inactives: at the top dose activity change, negative = inhibition, actives largely listed as inhibitors | 4.4% of 360,000 active; further: on the % scale 0 is the no-effect control and ±100 the full control effect; nearly all actives have a fitted effect of over 60% in size
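In this displacement format the biotinylated H3(5-23) peptide acetylated at Lys14 serves as ligand at 50 nM, with BAZ2B at 50 nM in PBS pH 7.4 containing 0.01% Tween-20. Donor and acceptor beads are 10 ug/mL final.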
* marks the source's active call; other numbers are inactive results; [ ] = another dose, or the depositor's remark. The call rests on the fitted dose curve; in most records, active means well fitted curve in the direction sought with a large enough effect; inconclusive means small, poorly fitted or top-dose-only effect, or another doubt; inactive means no such curve, though single readings can be large; an effect the other way counts as inactive or inconclusive. Potency means the concentration at half of the fitted maximal effect.

Cc1cc(NC(=O)CSc2nc(CC(C)(C)C)nc3c2c(=O)n(C)c(=O)n3C)no1 was read as VDR inh 1%, PLK1 PBD block 8%, HP1b binding inh 35%, G9a block inconclusive, JMJD2A Tudor -9% and BAZ2B inh 5%.
CC(C)(C)c1ccc(C(=O)NC(=S)Nc2ccc(N3CCOCC3)cc2)cc1 was read as VDR inh 7%, PLK1 PBD block -8%, HP1b binding inh 8%, G9a block -13%, JMJD2A Tudor -17% and BAZ2B inh -12%.
`Cc1[nH]c2ccccc2c1N=Nc1c(C)n(C)n(-c2ccccc2)c1=O` gave VDR inh -8%, PLK1 PBD block -7%, HP1b binding inh 11%, G9a block 40µM*, JMJD2A Tudor -34% and BAZ2B inh inconclusive.
Screening Cc1nc2nc[nH]c2cc1Br returned VDR inh -7%, PLK1 PBD block -4%, HP1b binding inh 18%, G9a block -7%, JMJD2A Tudor 10% and BAZ2B inh -14%.
CN1CCN(c2ccc(NC(=S)NC(=O)/C=C/c3ccco3)cc2)CC1 was read as VDR inh -12%, PLK1 PBD block -25%, HP1b binding inh -21%, G9a block 45µM*, JMJD2A Tudor inconclusive and BAZ2B inh inconclusive.
Screening O=c1/c(=C\c2cccc(O)c2)sc2nc(-c3ccccc3)c(-c3ccccc3)n12 returned VDR inh 0%, PLK1 PBD block -1%, HP1b binding inh 2%, G9a block inconclusive, JMJD2A Tudor -27% and BAZ2B inh 5.6µM*.
Screening Cn1c(CNC(=O)CNC(=O)c2ccccc2)cc(=O)n(C)c1=O returned VDR inh 8%, PLK1 PBD block -3%, HP1b binding inh 26%, G9a block -11%, JMJD2A Tudor 8% and BAZ2B inh -35%.
CCOc1ccc(NC(=S)Nc2cccnc2)cc1 was read as VDR inh -19%, PLK1 PBD block 30µM*, HP1b binding inh -9%, G9a block 45µM*, JMJD2A Tudor -10% and BAZ2B inh -14%.
`Cc1ccc(S(=O)(=O)Nc2ccc(Nc3nccn4c(-c5cccc(OC(F)(F)F)c5)cnc34)cc2)cc1` gave PLK1 PBD block -2%.
Screening O=C(Oc1ccc2ccccc2c1)C1CCC1 returned VDR inh -8%, PLK1 PBD block -3%, HP1b binding inh 124%, G9a block 55%[59 µM], JMJD2A Tudor 64% and BAZ2B inh inconclusive.
Screening CC(=O)c1cccc2c(O)c(C3=Nc4ccccc4C3=O)[nH]c12 returned VDR inh 56µM*, PLK1 PBD block inconclusive, HP1b binding inh -94%, G9a block inconclusive, JMJD2A Tudor 45µM* and BAZ2B inh 25µM*.
Screening CCCCC(=O)N/N=C/c1ccc(-c2ccc([N+](=O)[O-])cc2)o1 returned VDR inh -19%, PLK1 PBD block -15%, HP1b binding inh 3%, G9a block -9%, JMJD2A Tudor -12% and BAZ2B inh -10%.
For Cc1ccc(S(=O)(=O)NCc2ccc3[nH]c(C)cc3c2)cc1 the results were VDR inh -10%, PLK1 PBD block -1%, HP1b binding inh 3%, G9a block 50µM* and JMJD2A Tudor -31%.
`CN(C(=O)COC(=O)c1ccccc1Cc1ccccc1)c1c(N)n(Cc2ccccc2)c(=O)[nH]c1=O` gave VDR inh 9%, PLK1 PBD block 2%, HP1b binding inh 18%, G9a block 50µM*, JMJD2A Tudor -16% and BAZ2B inh 5%.
Screening CNc1ccc(N=Nc2cccc3ncccc23)cc1 returned VDR inh -10%, PLK1 PBD block 8%, HP1b binding inh 40µM* and JMJD2A Tudor 14µM*.
Screening Cc1ccccc1N=C/C=C1\N(C)c2ccccc2C1(C)C returned VDR inh 10%, PLK1 PBD block -14%, HP1b binding inh 3%, G9a block inconclusive, JMJD2A Tudor -29% and BAZ2B inh 7%.
